Consider six molecules from PubChem BioAssay (EPA / NIEHS).

Results filed as inconclusive are left out. The source holds several records for some structures; these can differ, active in one and inactive in another. Active and inactive are the calls of the source. How the source made its calls, unless noted: active means hit-call score of the fitted dose curve at least 0.9, where 1 is the maximum; inconclusive means response in the unintended direction; inactive means score below 0.9.

The nature of assay [1]: ATG_GRE_CIS: Attagene CIS-FACTORIAL HepG2 Assay for human Glucocorticoid Response Elements (GRE) (AID 2282947; active means hit-call score of the fitted dose curve at least 0.9, where 1 is the maximum; inactive means score below 0.9). Particulars: HepG2 GRE cis-reporter, Attagene multiplex mRNA; actives raise or lower the signal. Summed up:
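Fluorescence intensity of reporter-specific cDNA fragments, separated by capillary electrophoresis, provides the signal. Constructs carry cis-regulating promoters in transiently transfected HepG2 liver cells; 24 h incubation; fitting is bidirectional against DMSO.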

For assay [2], the target named is Hepatocyte nuclear factor 6 (Homo sapiens) (UniProt Q9UBC0). Description: ATG_HNF6_CIS: Attagene CIS-FACTORIAL HepG2 Assay for human Hepatocyte Nuclear Factor 6 (HNF6) (AID 2282952; active means hit-call score of the fitted dose curve at least 0.9, where 1 is the maximum; inactive means score below 0.9). The following applies: HepG2 Attagene cis-factorial HNF6 reporter transcription; actives raise or lower the signal. Summed up: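 Endogenous transcription factor activity in human HepG2 liver cells was captured through cis-regulated reporter constructs. After 24 h treatment, reporter mRNA was measured by RT-PCR with capillary electrophoresis, and activity was fitted in both directions relative to DMSO.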
Sequence of Hepatocyte nuclear factor 6 (Homo sapiens) (Q9UBC0 whole entry, looked up): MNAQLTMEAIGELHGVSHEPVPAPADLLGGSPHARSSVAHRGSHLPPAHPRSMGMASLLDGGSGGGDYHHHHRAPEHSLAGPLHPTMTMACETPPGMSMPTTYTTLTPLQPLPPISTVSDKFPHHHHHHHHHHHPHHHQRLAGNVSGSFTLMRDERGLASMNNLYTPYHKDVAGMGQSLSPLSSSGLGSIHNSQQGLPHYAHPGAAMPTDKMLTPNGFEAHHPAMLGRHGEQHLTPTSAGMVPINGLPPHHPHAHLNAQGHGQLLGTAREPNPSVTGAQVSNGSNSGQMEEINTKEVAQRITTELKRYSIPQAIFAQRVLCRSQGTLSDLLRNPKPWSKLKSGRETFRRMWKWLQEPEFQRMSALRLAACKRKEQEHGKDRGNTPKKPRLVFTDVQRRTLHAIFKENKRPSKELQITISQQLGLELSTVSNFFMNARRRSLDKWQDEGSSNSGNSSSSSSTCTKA

Assay [3] in a line: ATG_PBREM_CIS: Attagene CIS-FACTORIAL HepG2 Assay for human Phenobarbital-responsive Enhancer Module (PBREM) (AID 2282955; active means hit-call score of the fitted dose curve at least 0.9, where 1 is the maximum; inactive means score below 0.9). The following applies: HepG2 PBREM cis-reporter, Attagene multiplexed transcription; actives raise or lower the signal. An outline of the steps: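 Endogenous transcription factor activity was read from reporter transcripts in transiently transfected human HepG2 liver cells after 24 h dosing. RT-PCR products were fluorescently labelled, HpaI-cut and sized by capillary electrophoresis; activity fitted bidirectionally against DMSO baseline.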

Assay [4] is described as follows: ATG_TGFb_CIS: Attagene CIS-FACTORIAL HepG2 Assay for human Transforming Growth Factor (TGF) (AID 2282967; active means hit-call score of the fitted dose curve at least 0.9, where 1 is the maximum; inactive means score below 0.9). The following applies: HepG2 Attagene CIS TGFb reporter, mRNA transcription; actives raise or lower the signal. Summed up:
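Bidirectional fitting relative to DMSO gave the endpoint. Underlying data: reporter mRNA from HepG2 cells carrying transiently transfected cis-regulated reporter constructs, harvested 24 h after dosing and analyzed by RT-PCR and capillary electrophoresis.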

Assay [5] has as its target Hepatocyte nuclear factor 4-alpha (Homo sapiens) (UniProt P41235). Description: ATG_HNF4a_TRANS: Attagene TRANS-FACTORIAL HepG2 Assay for human Hepatocyte Nuclear Factor 4 alpha (HNF4a) (AID 2282982). The following applies: HepG2 HNF4a transactivation reporter, mRNA readout. Summed up: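 Endpoint reflects transcriptional activation of a GAL4-UAS reporter by an HNF4a-GAL4 chimera in transfected HepG2 cells, 24 h post-dosing. Fluorescence from RT-PCR products separated by capillary electrophoresis; DMSO baseline.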

Assay [6] is described as follows: ATG_M_32_TRANS: Attagene TRANS-FACTORIAL HepG2 Assay for M32 Transcription Factor (Internal Marker) (AID 2282984).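 Further: transcript level of a background control reporter unit measured by RT-PCR and capillary electrophoresis.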 The following applies: HepG2 Attagene TRANS M32 internal marker reporter. An outline of the steps:
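Internal-marker readout from a multiplexed transcription reporter panel. HepG2 cells were transfected with GAL4-UAS reporter units, treated 24 hours, and reporter transcript levels determined by fluorescence after RT-PCR and capillary separation.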

The target of assay [7] is Retinoic acid receptor RXR-alpha (Homo sapiens) (UniProt P19793). The assay can be described thus: ATG_RXRa_TRANS: Attagene TRANS-FACTORIAL HepG2 Assay for human Retinoid X Receptor alpha (RXRa) (AID 2283012). An outline of the steps: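 Measures exogenous chimeric NR-GAL4 activity in transfected HepG2 liver cells after 24 h of dosing. Induced reporter mRNA was detected by RT-PCR with capillary electrophoresis, and gain of signal was analysed against DMSO.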
Sequence of Retinoic acid receptor RXR-alpha (Homo sapiens) (P19793 whole entry, looked up, the tested form may be a part): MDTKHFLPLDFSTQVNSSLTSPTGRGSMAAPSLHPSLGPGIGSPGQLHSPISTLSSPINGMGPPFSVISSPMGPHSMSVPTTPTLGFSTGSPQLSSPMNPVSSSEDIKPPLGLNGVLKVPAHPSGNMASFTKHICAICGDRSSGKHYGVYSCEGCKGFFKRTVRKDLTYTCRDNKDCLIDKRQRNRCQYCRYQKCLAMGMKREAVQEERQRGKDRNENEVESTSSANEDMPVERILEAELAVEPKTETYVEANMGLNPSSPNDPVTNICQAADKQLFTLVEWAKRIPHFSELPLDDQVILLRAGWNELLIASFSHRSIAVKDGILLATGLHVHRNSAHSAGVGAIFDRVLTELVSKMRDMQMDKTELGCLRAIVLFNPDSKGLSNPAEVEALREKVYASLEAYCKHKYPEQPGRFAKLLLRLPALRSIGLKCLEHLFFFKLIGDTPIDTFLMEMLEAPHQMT

Assay [8] deals with human Retinoid X Receptor beta (RXRb), RXRB (gene 6257) (UniProt P28702). The assay can be described thus: ATG_RXRb_TRANS: Attagene TRANS-FACTORIAL HepG2 Assay for human Retinoid X Receptor beta (RXRb) (AID 2283013). An outline of the steps: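 Chimeric receptor-Gal4 activity was assessed in transiently transfected human HepG2 cells after 24 h exposure. Transcripts from GAL4-UAS reporters were quantified by fluorescent RT-PCR and capillary electrophoresis, with DMSO as negative control and baseline.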
Sequence of human Retinoid X Receptor beta (RXRb), RXRB (gene 6257) (P28702 whole entry, looked up, the tested form may be a part): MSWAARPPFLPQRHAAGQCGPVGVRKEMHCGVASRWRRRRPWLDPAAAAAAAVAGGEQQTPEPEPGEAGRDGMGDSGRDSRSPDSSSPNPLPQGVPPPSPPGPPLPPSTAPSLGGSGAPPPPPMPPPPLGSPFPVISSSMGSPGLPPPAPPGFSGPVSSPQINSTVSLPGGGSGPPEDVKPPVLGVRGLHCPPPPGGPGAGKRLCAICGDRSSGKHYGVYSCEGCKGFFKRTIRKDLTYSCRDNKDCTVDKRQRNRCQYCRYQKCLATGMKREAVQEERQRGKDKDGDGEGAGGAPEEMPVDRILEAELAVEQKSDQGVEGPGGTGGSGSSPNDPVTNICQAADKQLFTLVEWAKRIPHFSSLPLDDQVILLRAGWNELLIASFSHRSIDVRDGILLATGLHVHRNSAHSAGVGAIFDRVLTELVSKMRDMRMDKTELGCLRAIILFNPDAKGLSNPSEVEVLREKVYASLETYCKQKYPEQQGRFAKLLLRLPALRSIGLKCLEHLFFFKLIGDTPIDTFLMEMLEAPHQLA

Assay [9] can be described thus: TOX21_p53_BLA_p2_viability: Viability Assessment in the Tox21 HCT-116 p53 Agonism Beta-lactamase Assay, Phase 2 (AID 2283591).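 Further: compound exposure lasted 16 h at 37 °C; actives lower the ATP signal meaning cytotoxicity.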 Summed up:
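HCT116 p53-bla cells, 4000/well, dosed after 5 h plating (217-fold dilution of DMSO stocks) and incubated 16 h at 37C. Viability taken as cellular ATP by CellTiter-Glo luminescence after 30 min RT; signal loss marks cytotoxicity.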

In assay [10] the target is Cellular tumor antigen p53 (Homo sapiens) (UniProt P04637). Description: TOX21_p53_BLA_p2_ratio: Tox21 HCT-116 p53 Agonism Beta-lactamase Assay, Ratio, Phase 2 (AID 2283592). Summed up:
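Cleaved-to-uncleaved substrate ratio (460 vs 530 nm) measured in HCT116 cells with an inducible beta-lactamase reporter linked to p53 activity. Compounds incubated 16 h at 37C before 2 h room-temperature CCF4-AM loading.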

The target is the same in assay [11]. Description: TOX21_p53_BLA_p3_ratio: Tox21 HCT-116 p53 Agonism Beta-lactamase Assay, Ratio, Phase 3 (AID 2283596). An outline of the steps:
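Cells were seeded at 4000/well, rested 5 h at 37C, then dosed with DMSO compound solutions (217-fold dilution) for 16 h. CCF4-AM substrate was loaded for 2 h at room temperature, and the 460/530 nm emission ratio was fitted for gain of signal versus DMSO.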

Assay [12] shares this target. The assay can be described thus: TOX21_p53_BLA_p5_ratio: Tox21 HCT-116 p53 Agonism Beta-lactamase Assay, Ratio, Phase 5 (AID 2283599). An outline of the steps: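 HCT-116 p53-bla cells (4000/well) plated 5 h, dosed with compound (217-fold DMSO dilution) for 16 h at 37 C; CCF4-AM substrate 2 h at room temperature. Activity is the 460/530 nm emission ratio (405 nm excitation), fitted in gain-of-signal direction versus DMSO.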

A short description of assay [13]: TOX21_p53_BLA_p5_viability: Viability Assessment in the Tox21 HCT-116 p53 Agonism Beta-lactamase Assay, Phase 5 (AID 2283600). Summed up: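 Viability is taken from cellular ATP content, measured by luciferase luminescence in the same wells after the beta-lactamase ratio read. Cells are seeded at 4000 per well and exposed to DMSO-dissolved compounds, diluted 217-fold, for 16 h.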

In assay [14] the target is Cellular tumor antigen p53 (Homo sapiens) (UniProt P04637). Description: TOX21_p53_BLA_p4_ratio: Tox21 HCT-116 p53 Agonism Beta-lactamase Assay, Ratio, Phase 4 (AID 2283601). An outline of the steps:
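HCT-116 p53 beta-lactamase reporter cells (4000/well) preincubated 5 h, then compound (217-fold dilution of DMSO stock) for 16 h at 37C. CCF4-AM substrate added 2 h at room temperature; 460/530 nm emission ratio fitted upward versus DMSO.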

Assay [15] is described as follows: ATG_M_19_CIS: Attagene CIS-FACTORIAL HepG2 Assay for M19 Transcription Factor (Internal Marker) (AID 2282939; active means hit-call score of the fitted dose curve at least 0.9, where 1 is the maximum; inactive means score below 0.9). Particulars: HepG2 Attagene CIS-FACTORIAL M19 internal marker reporter; actives raise or lower the signal. Summed up:
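Signals come from fluorescence of labelled reporter-specific PCR fragments resolved by capillary electrophoresis, following 24 h treatment of HepG2 cells transfected with cis-promoter reporter units; activity was fitted in both directions relative to DMSO.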

Assay [16] is described as follows: ATG_MRE_CIS: Attagene CIS-FACTORIAL HepG2 Assay for human Metal Responsive Element (MRE) (AID 2282954; active means hit-call score of the fitted dose curve at least 0.9, where 1 is the maximum; inactive means score below 0.9). The following applies: HepG2 MRE cis-reporter transcription, Attagene multiplex; actives raise or lower the signal. Summed up: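 Measured here is mRNA induction from an MRE cis-element reporter in HepG2 after 24 h, quantified by fluorescence of labelled RT-PCR products on capillary electrophoresis; gain- and loss-of-signal fits use DMSO as baseline.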

The target in assay [17] is X-box-binding protein 1 (Homo sapiens) (UniProt P17861). The assay can be described thus: ATG_Xbp1_CIS: Attagene CIS-FACTORIAL HepG2 Assay for human X-box Binding Protein 1 (XBP1) (AID 2282972; active means hit-call score of the fitted dose curve at least 0.9, where 1 is the maximum; inactive means score below 0.9). Particulars: HepG2 XBP1 cis-element reporter, Attagene multiplex; actives raise or lower the signal. An outline of the steps:
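Read-out: fluorescent reporter mRNA fragments resolved by capillary electrophoresis after RT-PCR. Human HepG2 liver cells carried transfected cis-promoter reporter units and were exposed to chemicals for 24 hours. Gain or loss of signal fitted relative to DMSO baseline.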

Assay [18] is described as follows: ATG_NF_kB_CIS: Attagene CIS-FACTORIAL HepG2 Assay for human Nuclear Factor Kappa B (NF-kB) (AID 2282991; active means hit-call score of the fitted dose curve at least 0.9, where 1 is the maximum; inactive means score below 0.9). The following applies: HepG2 Attagene cis-factorial NF-kB reporter mRNA; actives raise or lower the signal. An outline of the steps:
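Readout is reporter transcript level, gain or loss versus DMSO, measured 24 h post-dose via RT-PCR, fluorescent labelling and capillary electrophoresis. Human HepG2 liver cells carried transiently transfected CIS reporter constructs reflecting endogenous factors.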

Assay [19] can be described thus: ATG_M_06_TRANS: Attagene TRANS-FACTORIAL HepG2 Assay for M06 Transcription Factor (Internal Marker) (AID 2282983). The following applies: HepG2 Attagene TRANS M06 internal marker reporter. An outline of the steps: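 Human liver HepG2 cells bearing transiently transfected chimeric NR-GAL4 reporter units were treated with chemicals for 24 h. Total RNA was reverse-transcribed, reporter sequences amplified and labelled, then quantified by capillary electrophoresis. Activity was fitted upward relative to DMSO.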

Sequence of X-box-binding protein 1 (Homo sapiens) (P17861 whole entry, looked up, the tested form may be a part): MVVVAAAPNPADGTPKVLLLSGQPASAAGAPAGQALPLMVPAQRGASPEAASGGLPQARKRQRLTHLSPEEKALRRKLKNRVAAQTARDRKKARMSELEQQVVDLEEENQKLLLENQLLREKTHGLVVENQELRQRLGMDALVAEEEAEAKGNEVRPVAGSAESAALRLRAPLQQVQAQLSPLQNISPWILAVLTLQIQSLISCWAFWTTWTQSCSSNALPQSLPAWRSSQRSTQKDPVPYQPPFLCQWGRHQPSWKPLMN
Sequence of Hepatocyte nuclear factor 4-alpha (Homo sapiens) (P41235 whole entry, looked up, the tested form may be a part): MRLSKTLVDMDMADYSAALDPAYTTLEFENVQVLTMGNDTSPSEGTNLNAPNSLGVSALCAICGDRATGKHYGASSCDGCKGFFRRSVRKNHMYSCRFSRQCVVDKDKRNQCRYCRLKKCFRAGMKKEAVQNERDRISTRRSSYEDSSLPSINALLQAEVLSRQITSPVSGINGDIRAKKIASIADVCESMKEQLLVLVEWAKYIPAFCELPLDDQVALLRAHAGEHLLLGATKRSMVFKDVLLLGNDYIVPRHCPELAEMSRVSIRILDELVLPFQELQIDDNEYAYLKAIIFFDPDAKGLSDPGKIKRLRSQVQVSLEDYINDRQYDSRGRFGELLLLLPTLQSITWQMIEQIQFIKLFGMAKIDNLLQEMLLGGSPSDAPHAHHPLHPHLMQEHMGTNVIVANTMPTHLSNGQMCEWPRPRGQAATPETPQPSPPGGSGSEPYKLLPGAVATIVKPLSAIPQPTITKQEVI
Sequence of Cellular tumor antigen p53 (Homo sapiens) (P04637 whole entry, looked up): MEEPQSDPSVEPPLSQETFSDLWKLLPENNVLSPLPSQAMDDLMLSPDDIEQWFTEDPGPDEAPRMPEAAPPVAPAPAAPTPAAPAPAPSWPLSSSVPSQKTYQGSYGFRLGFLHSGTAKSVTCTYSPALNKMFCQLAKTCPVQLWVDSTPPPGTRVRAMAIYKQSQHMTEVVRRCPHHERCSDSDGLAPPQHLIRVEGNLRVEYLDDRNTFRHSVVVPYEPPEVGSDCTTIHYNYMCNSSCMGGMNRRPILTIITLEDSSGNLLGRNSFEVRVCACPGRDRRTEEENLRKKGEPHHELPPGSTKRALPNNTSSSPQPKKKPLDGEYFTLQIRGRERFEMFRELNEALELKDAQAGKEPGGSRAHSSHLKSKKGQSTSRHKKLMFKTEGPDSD

`CC(C)(Oc1ccc(Cl)cc1)C(=O)O`: the molecule was called inactive in [1], in assay [2], in assay [3], in [4], in [5] and in assay [6]. The molecule was called inactive in assay [7], in [8], in assay [9], in assay [10], in [11] and in assay [12]. Besides, the call in assay [13] and in assay [14] was inactive.
Turning to `Cc1cccnc1`, the molecule was classed as inactive in [15], in assay [2], in [16], in assay [3], in assay [4] and in [17]. The result in assay [6], in [18] and in assay [7] was inactive.
For the molecule `CC(C)(C)NC(=O)[C@@H]1CN(Cc2cccnc2)CCN1C[C@@H](O)C[C@@H](Cc1ccccc1)C(=O)N[C@H]1c2ccccc2C[C@H]1O`, the outcome in assay [1], in assay [16], in assay [3], in [4], in [17] and in assay [7] was inactive. Moreover, the result in [8], in [10], in assay [11] and in assay [12] was inactive. Also, the AC50 in assay [9] was 36.3 µM (active); in assay [10], 40.8 µM (active); in assay [12], 43.8 µM (active); in assay [13], 37.5 µM (active); in assay [14], 39.8 µM (active).
With `C[Si](C)(C)O[Si](C)(C)O[Si](C)(C)C`, the outcome in [15], in assay [16], in assay [3], in assay [17], in assay [19] and in assay [18] was inactive. Further, the outcome in assay [9], in [10], in assay [11], in assay [12], in [13] and in [14] was inactive.
For the molecule `C1=CCC=C1`, the result in assay [15], in [17], in assay [5], in assay [19], in [6] and in assay [7] was inactive. Moreover, the outcome in [8] was inactive.
Take `COC(=O)c1ccccc1`: the result in [15], in assay [17], in [5], in [19], in assay [6] and in assay [18] was inactive. In addition, the outcome in [7], in assay [9], in assay [10], in [11], in assay [12] and in assay [14] was inactive. The half-maximal activity concentration (AC50) in assay [4] was 0.5 µM (active).
